# Screening data from PubChem BioAssay.
# This is a sample that favours compounds with a hit; in the whole collection about 4.8% have one here.
# S2 tox = reduces viability in counter-screen for ATXN expression inhibitors; S2 cells (HEK-293 line with an ATXN2-luciferase reporter) viability, CellTiter-Fluor protease fluorescence, 24 h; Potency, µM (top dose mostly 56.7 µM), most hits filed as cytotoxic; hit rate 0.49% among 400,000; AID 651635; further: potency means the concentration at half of the fitted maximal effect; nearly all actives have a fitted effect of over 40% in size
# HepG2 tox = counter-screen for TGF-b inhibitors: cytotoxicity in HepG2 cells; Potency, µM (titrated, usually from 46.1 µM), without a hit: at the top dose activity change, negative = cytotoxicity, usual class: cytotoxic; HepG2 CAGA-GFP viability, ATP luminescence, 18 h; hit rate 0.76% among 410,000; AID 588856; further: potency means the concentration at half of the fitted maximal effect
#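 CellTiter-Glo luminescence gave cytotoxicity after 18 hours at 37 degrees C. The cells were HepG2 CAGA-GFP in 1% FBS DMEM, stimulated with 500 pg/mL TGF-beta after compound addition. %Activity was normalised to no-cell wells (complete cell-killing) and DMSO (no toxicity), and curves were fitted and classified.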
# ATXN2 expr inh = inhibitors of ATXN2 expression. HEK-293 ATXN2-luciferase reporter, luminescence, 24 h. Potency, µM (doses to about 57 µM), inactives show at the top dose activity change, negative = inhibition, most hits filed as inhibitors. hit rate 0.72% among 360,000. AID 1745845; further: potency means the concentration at half of the fitted maximal effect; on the % scale 0 is the no-effect control and ±100 the full control effect; nearly all actives have a fitted effect of over 55% in size
#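 qHTS (up to 57 uM final) was run with 24 h compound exposure of reporter cells at 37 °C. Each well was multiplexed: SteadyGlo luminescence measured ATXN2-luciferase expression after a fluorogenic Gly-Phe-AFC viability readout (25 uM final).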
# DRD3 antagonist = blocks the human D3 dopamine receptor; D3R cells, DiscoveRx beta-arrestin luminescence, antagonist mode; active compounds read low; max response, negative = inhibition, %; hit rate 2.5% among 360,000; AID 652054; P35462; in the data active means max response below about -50%; inconclusive means no clear call, values can overlap the other calls; further: on the % scale 0 is the no-effect control and ±100 the full control effect
# Target sequence (P35462 whole entry, looked up): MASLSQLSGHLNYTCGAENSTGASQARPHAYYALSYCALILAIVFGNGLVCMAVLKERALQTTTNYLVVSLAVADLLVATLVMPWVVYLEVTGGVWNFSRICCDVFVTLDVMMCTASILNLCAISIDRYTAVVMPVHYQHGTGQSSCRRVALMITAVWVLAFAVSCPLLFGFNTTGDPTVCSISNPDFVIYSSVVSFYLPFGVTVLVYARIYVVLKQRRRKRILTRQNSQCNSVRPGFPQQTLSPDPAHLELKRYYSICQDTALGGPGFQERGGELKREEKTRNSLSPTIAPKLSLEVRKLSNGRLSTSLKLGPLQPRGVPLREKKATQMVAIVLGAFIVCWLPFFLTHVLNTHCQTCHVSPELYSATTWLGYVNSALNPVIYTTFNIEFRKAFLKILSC
#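 Cells plated overnight at 1500 cells/well, then exposed to library compounds with dopamine controls for 90 minutes at 37 degrees C. DiscoveRx reagent added for 30–60 minutes at room temperature; luminescence read, quantitative HTS format.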
# DRD3 agonist = D3 dopamine receptor (human) agonism. P35462. D3R DiscoveRx beta-arrestin cells, luminescence, 90 min. max activation, %. hit rate 0.58% among 410,000. AID 652048; in the data active means max activation above about 30%; further: 0% is about no effect
#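 Agonist mode: compounds and dopamine controls were applied to plated cells for 90 min at 37 degrees C after an overnight attachment at 1500 cells/well. Luminescent read-out followed 30 - 60 minutes at room temperature with DiscoveRx detection reagent.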
# TGFb inhibitor = blocks TGF-b signaling | HepG2 CAGA-GFP TGF-b/SMAD3 reporter, GFP fluorescence, 18 h; TGF-beta stimulated, 500 pg/mL final | Potency, µM (doses to about 46.1 µM), without a hit: at the top dose activity, negative = inhibition, most hits filed as inhibitors | hit rate 1.2% among 410,000 | AID 588855; further: potency means the concentration at half of the fitted maximal effect; on the % scale 0 is the no-effect control and ±100 the full control effect; nearly all actives have a fitted effect of over 65% in size
#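 Cell-based qHTS in HEPG2 carrying a CAGA-GFP Smad reporter; compounds added before 500 pg/mL final TGF-beta, 18 h incubation at 37 degrees C, GFP fluorescence quantified per cell by imaging cytometry.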
# * = called active by the depositor; i = inactive; ? = inconclusive; nt = no result shown; [ ] = another dose, or the depositor's remark. Unless noted, the call rests on the fitted dose curve; in most records, active means well fitted curve in the direction sought with a large enough effect; inconclusive means small, poorly fitted or top-dose-only effect, or another doubt; inactive means no such curve, though single readings can be large; an effect the other way counts as inactive or inconclusive.
SMILES,S2 tox,HepG2 tox,ATXN2 expr inh,DRD3 antagonist,DRD3 agonist,TGFb inhibitor
CCc1ccc2occ(CC(=O)N(Cc3ccc(N(C)C)cc3)C3CCS(=O)(=O)C3)c2c1 (stereo not given),?,-30%,2%,nt,0,?
CCn1c(Nc2ccccc2Cl)nc2ccccc21,i,-1%,-11%[11.3 µM],6,0,17%
CC(C)CC(=NNC(=O)c1ccncc1)c1cc(Cl)ccc1O,?,7.1µM*,2.8µM*,3,10,-1%
CCOc1ccc(-c2nc3c(C#N)c[nH]n3c2NC2CCCC2)cc1,i,-32%,8%,nt,1,?
O=C(CCN1CCN(c2ccccn2)CC1)Nc1ccc(F)cc1,i,2%,18%,?,9,25%
CCc1ccc2oc(-c3ccc(C)c(NC(=O)COc4ccccc4Cl)c3)nc2c1,nt,-10%,nt,nt,nt,1%
CC(=O)Nc1ccc(SCC(=O)Nc2ccc3c(c2)OCCO3)cc1,i,3.5µM*,2%,-15,-7,4%
Cc1ccc2ccc(S(=O)(=O)n3nc(C)cc3C)cc2c1,i,-13%,-8%,-60*,-10,-3%
COC(=O)c1c[nH]c2c1-c1cc(C(=O)OCc3ccccc3)n(S(=O)(=O)c3ccc(C)cc3)c1C(=O)C2=O,?,0.56µM*,?,11,-2,0.45µM*
Cn1nnnc1SCC(=O)NNC(=O)c1ccc(Cl)cc1,i,16%,-6%[11.3 µM],11,8,3%
CC(CCc1ccccc1)NC(=O)CN(C)Cc1ccc(F)cc1 (stereo not given),i,-12%,4%,-5,-13,3%
CSc1cccc(CN2CCN(CCc3ccccc3)C(CCO)C2)c1 (stereo not given),i,-14%,-10%,-114*,-25,-29%
COc1ccc(-c2csc(NC(=O)CSCc3c(C)noc3C)n2)cc1OC,?,-33%,-17%,9,14,0%
CCOc1cc(N2C(=O)CC3CS(=O)(=O)CC32)c(OCC)cc1NC(=O)c1ccccc1 (stereo not given),i,-79%,11%,-62*,-3,0%
CCOC(=O)c1ccc(N=Nc2c(C)[nH]n(-c3ccccc3)c2=O)cc1,i,7%,nt,-3,1,25%
CCOC(=O)[C@H](CCc1ccccc1)N[C@H]1CCCN2CCC[C@@H](C(=O)O)N2C1=O,?,nt,nt,nt,-11,nt
CN(C(=O)COc1ccc(C(C)(C)C)cc1)C1CCS(=O)(=O)C1 (stereo not given),i,-2%,-8%,-64*,-6,0%
N=c1c(C(=O)NCc2ccco2)cc2c(=O)n3ccccc3nc2n1Cc1ccccc1,?,-13%,-24%,-51*,-10,-4%
Cc1ccc([C@@H]2CC=C(C(=O)O)[C@H](c3ccc(Cl)cc3)N2S(=O)(=O)c2ccccc2C)cc1,i,-15%,-6%,-61*,-44,?
Nc1nc(N)c2cc(Sc3ccc(Cl)cc3)ccc2n1,nt,-114%,nt,30,8,?
Cc1cc(C(C)Nc2ccccc2)c2nc(N3CCOCC3)cc(=O)n2c1 (stereo not given),nt,nt,4%,nt,nt,nt
CCOC(=O)N1CCC(Nc2c(OCC)c(=O)c2=O)CC1,i,7%,-3%,23,-2,9%
Cc1[nH]c2ccccc2c1C1(O)C(=O)N(Cc2ccccc2)c2ccc(Cl)cc21 (stereo not given),?,16µM*,?,nt,2,?
COc1cc([C@@H]2c3cc4c(cc3C(O[C@@H]3O[C@@H]5CO[C@@H](C)O[C@H]5[C@H](O)[C@H]3O)C3COC(=O)[C@@H]32)OCO4)cc(OC)c1OP(=O)(O)O (stereo not given in full),?,nt,nt,nt,-6,nt
CCCCc1c(C)c(C#N)c2[nH]c3ccccc3n2c1=O,i,-52%,?,71,4,3.2µM*
SMILES,S2 tox,HepG2 tox,ATXN2 expr inh,DRD3 antagonist,DRD3 agonist,TGFb inhibitor
CN1CCN(C(=O)/C(=C/c2ccc(F)cc2)NC(=O)c2ccccc2)CC1,i,-3%,6%,1,-2,-3%
Cc1nc(C)c(C(=O)O)s1,i,-1%,-11%,-21,47*,4%
OCCn1cc(-c2cnc3nnn(Cc4ccc5ncccc5c4)c3n2)cn1,nt,nt,-11%,nt,nt,nt
COCCCNC(=O)C1CCCN(S(C)(=O)=O)C1 (stereo not given),i,3.5µM*,-9%,0,-16,9%
CCC(C)n1c(=O)c2sccc2n2c(CCCC(=O)N3CCN(c4ccccc4)CC3)nnc12 (stereo not given),nt,-20%,nt,nt,5,?
COc1cc(Cl)c(C)cc1Nc1c2c(nc3ccccc13)CCC2,14µM*,11µM*,?,nt,-14,16µM*
O=S(=O)(Nc1cc(F)ccc1F)c1ccc2[nH]c3c(c2c1)CCCC3,?,-52%,?,nt,-3,?
Cc1ncc(C)c2c([N+](=O)[O-])cccc12,i,-3%,nt,-22,-3,-4%
COc1ccc2ccc3c(c2c1)N=CC1(O3)N(C)c2ccccc2C1(C)C (stereo not given),i,-48%,-9%,?,-17,7.9µM*
CN(C1CCc2c(c3ccccc3n2CC(=O)O)C1)S(=O)(=O)c1ccc(F)cc1 (stereo not given),nt,nt,-9%,nt,nt,nt
CC(C)(C)n1nnnc1C(c1cc2ccccc2o1)N1CCN(C(=O)OCc2ccccc2)CC1 (stereo not given),i,nt,-10%,-63*,-10,nt
CCc1ccc(C(=O)c2cn(CC(=O)Nc3ccc4c(c3)OCCO4)c3ccc(CC)cc3c2=O)cc1,i,-1%,14%,nt,-8,-1%
Cc1ccc(Cc2c(-c3cccc(Cl)c3)nc3ccc(Br)cn23)cc1,i,-23%,34%,21,6,?
Cc1cc(OCC(=O)Nc2cc(-c3nc4ccccc4[nH]3)ccc2C)ccc1Cl,nt,11µM*,nt,nt,19,nt
c1ccc(-n2cc(CNCCc3cscn3)c(-c3ccc4c(c3)OCO4)n2)cc1,i,-30%,-14%,-62*,-24,1%
COc1ccc(OC)c(C2c3c(-c4ccc(Br)cc4)n[nH]c3C(=O)N2c2ccc(Cl)cc2)c1 (stereo not given),nt,11µM*,?,nt,5,4µM*
CCOc1ccc(C(=O)c2cn(CC(=O)Nc3ccc(C)c(C)c3)c3ccc(OCC)cc3c2=O)cc1,i,2%,4%,nt,4,-10%
